Measurements published in PubChem BioAssay (NCATS).
Where “and” joins values, the source holds several entries; their conditions need not be identical. Equal entries are not always repeated. Results filed as inconclusive are left out. Calls of active or inactive are those of the source. Unless noted, the call rests on the fitted dose curve; in most records, active means well fitted curve in the direction sought with a large enough effect; inconclusive means small, poorly fitted or top-dose-only effect, or another doubt; inactive means no such curve, though single readings can be large; an effect the other way counts as inactive or inconclusive.

How the values were obtained:
[1] = S16 Schwann cell viability assay (CellTiter-Glo assay) (AID 624031);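 further: cellular ATP luminescence as a viability measure; series mostly up to about 58 µM; plate controls were DMSO-treated cells for no effect and cell-free wells for full effect; nearly all actives have a fitted effect of over 70% in size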
Summary of the method: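 This viability control uses native rat S16 Schwann cells grown in DMEM plus 10% FBS. After a 24 h compound treatment at 37 °C, CellTiter-Glo luminescence reports ATP content, scaled against DMSO-treated and cell-free wells.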

[2] = S16 Schwann cell PMP22 intronic element firefly luciferase assay (AID 624032);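 further: series mostly up to about 58 µM; plate controls were DMSO for no effect and PTC124 positive control mean for full effect; nearly all actives have a fitted effect of over 30% in size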
Summary of the method: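 Rat S16 Schwann cells stably carrying firefly luciferase driven by a PMP22 intronic element, in 10% FBS, treated 24 h at 37 C. ONE-Glo luminescence normalized to PTC124 control and DMSO (0%); curves classed by r2, magnitude and activity.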

[3] = qHTS of Trypanosoma Brucei Inhibitors: LOPAC Validation (AID 624147); further: 0% is about no effect
Summary of the method: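 Screened from lowest to highest concentration, compounds were pinned into TbPYK/substrate mixtures, and ADP (130 uM final) was added. Plates sat at room temperature for 45 min prior to Kinase-Glo Plus detection by luminescence.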

[4] = target: Glucagon-like peptide 1 receptor (Homo sapiens) (UniProt P43220); experiment: qHTS of GLP-1 Receptor Agonists: LOPAC Validation (AID 624148);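 further: 0% is about no effect; higher luminescence signal means agonism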
Sequence of Glucagon-like peptide 1 receptor (Homo sapiens) (P43220 whole entry, looked up): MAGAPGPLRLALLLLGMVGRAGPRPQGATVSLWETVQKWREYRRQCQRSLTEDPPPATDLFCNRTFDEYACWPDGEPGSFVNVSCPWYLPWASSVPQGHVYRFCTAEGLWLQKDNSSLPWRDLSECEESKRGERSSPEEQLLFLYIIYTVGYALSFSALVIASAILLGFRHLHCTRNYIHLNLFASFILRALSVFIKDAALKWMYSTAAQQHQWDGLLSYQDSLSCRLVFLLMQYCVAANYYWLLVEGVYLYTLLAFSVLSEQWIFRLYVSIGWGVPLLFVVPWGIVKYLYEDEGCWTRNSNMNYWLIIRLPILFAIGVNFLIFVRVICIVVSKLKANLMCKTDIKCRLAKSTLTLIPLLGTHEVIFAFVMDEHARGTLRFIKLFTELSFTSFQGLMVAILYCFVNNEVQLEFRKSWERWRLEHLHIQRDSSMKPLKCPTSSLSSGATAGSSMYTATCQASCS
Summary of the method: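 HEK293 cells stably co-expressing GLP-1R and a cAMP-responsive luciferase reporter, plated 12 hours before compound, then incubated 4-6 hr at 37 deg C. Luminescence read 12 min after detection reagent.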

[5] = qHTS of Nrf2 Activators: LOPAC Validation (AID 624149); further: 0% is about no effect
Summary of the method: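 AREc32_Fluc cells, 1000/well in OPTI-MEM with 5% FBS, grown overnight, then exposed to compounds for 24 hr at 37 deg C, 5% CO2. ARE-driven firefly luciferase read by Steady-Glo luminescence after 30 min at RT.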

[6] = HTS Assay for Allosteric Antagonists of the Human D2 Dopamine Receptor: Hit Validation in HTRF (AID 624455);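 further: stable D1 dopamine receptor cell line scored for blocking the D1 response; on the % scale 0 is the no-effect control and ±100 the full control effect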
Summary of the method: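 Hit validation in cells stably expressing the D1 dopamine receptor, run in HTRF format. Compounds were tested for their ability to inhibit the D1-mediated response.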

[7] = target: Glutaminase kidney isoform, mitochondrial (Homo sapiens) (UniProt O94925); experiment: qHTS for Inhibitors of Glutaminase (GLS): LOPAC Validation (AID 624146);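 further: glutamate product detected by oxidase and peroxidase coupled Amplex red fluorescence gain; series mostly up to about 46 µM; on the % scale 0 is the no-effect control and ±100 the full control effect; nearly all actives have a fitted effect of over 60% in size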
Sequence of Glutaminase kidney isoform, mitochondrial (Homo sapiens) (O94925 whole entry, looked up, canonical isoform): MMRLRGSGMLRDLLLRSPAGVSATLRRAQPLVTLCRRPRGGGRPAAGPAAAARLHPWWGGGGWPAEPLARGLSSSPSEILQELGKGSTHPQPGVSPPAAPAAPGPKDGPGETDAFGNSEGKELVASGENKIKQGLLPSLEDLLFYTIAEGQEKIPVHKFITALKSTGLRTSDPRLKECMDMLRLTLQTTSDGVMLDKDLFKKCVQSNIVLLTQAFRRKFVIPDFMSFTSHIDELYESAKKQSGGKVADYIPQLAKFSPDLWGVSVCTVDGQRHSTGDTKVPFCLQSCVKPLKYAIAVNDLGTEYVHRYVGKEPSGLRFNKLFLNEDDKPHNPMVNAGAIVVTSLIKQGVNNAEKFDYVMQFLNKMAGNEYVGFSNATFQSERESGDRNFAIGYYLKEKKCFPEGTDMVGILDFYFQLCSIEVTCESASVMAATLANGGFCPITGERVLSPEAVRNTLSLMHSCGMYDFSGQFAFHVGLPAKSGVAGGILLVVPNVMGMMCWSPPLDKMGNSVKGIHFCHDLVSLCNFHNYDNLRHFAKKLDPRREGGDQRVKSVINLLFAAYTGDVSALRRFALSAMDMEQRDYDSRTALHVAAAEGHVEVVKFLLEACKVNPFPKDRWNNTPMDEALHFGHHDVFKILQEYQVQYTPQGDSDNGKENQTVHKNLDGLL
Summary of the method: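 hKGA; 45 mM KH2PO4 pH 8.2 + 0.02% Tween-20; cpd via pin tool; 1 mM Gln soln; GluOx/HRP/Amplex Red; RT 30 min; fluor. t0 & final.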

[8] = qHTS assay for small molecule activators of the nuclear factor-kappa B (NF-kB) signaling pathway (AID 651749; active means well fitted activation curve with a large enough effect in the signal ratio; the % refers to the signal ratio; further: series mostly up to about 77 µM; % of control where 0% means no effect); conditions: NF-kB-bla ME-180 cells, beta-lactamase FRET ratio, 16 h; hits give high values
Summary of the method: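 NF-kB-bla ME-180 cells carrying a beta-lactamase reporter under an NF-kB response element, 2,000 cells/well, exposed to compound for 16 hr at 37C; FRET-based beta-lactamase fluorescence read-out of pathway activation.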

[9] = S16 Schwann cell PMP22 intronic element beta-lactamase assay (AID 624044; calls by dose curve;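 further: 0% = DMSO and -100% = potassium clavulanate positive control; nearly all actives have a fitted effect of over 15% in size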)
Summary of the method: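 Rat S16 Schwann cells with beta-Lac driven by a PMP22 intronic element, compound-treated 24 h at 37 °C. LiveBLAzer FRET B/G read: 460 nm normalized to potassium clavulanate vs DMSO; 535 nm FRET as viability; concentration-effect curves classified.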

[10] = qHTS assay for small molecule agonists of the antioxidant response element (ARE) signaling pathway (AID 651741; active means well fitted activation curve with a large enough effect in the signal ratio; the % refers to the signal ratio; further: % of control where 0% means no effect)
Summary of the method: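 CellSensor ARE-bla HepG2 cells (2,000/well) carrying ARE-driven beta-lactamase, exposed 16 h at 37 C. LiveBLAzer B/G FRET substrate added for 2 h at room temperature; fluorescence intensity read.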

[11] = target: Tumor necrosis factor (Homo sapiens) (UniProt P01375); experiment: qHTS assay to identify small molecules that stimulate Tumor Necrosis Factor-alpha (TNF-alpha) secretion (AID 651757; active means well fitted curve in the direction sought with a large enough effect in the signal ratio; the % refers to the signal ratio; further: 0% is about no effect)
Sequence of Tumor necrosis factor (Homo sapiens) (P01375 whole entry, looked up): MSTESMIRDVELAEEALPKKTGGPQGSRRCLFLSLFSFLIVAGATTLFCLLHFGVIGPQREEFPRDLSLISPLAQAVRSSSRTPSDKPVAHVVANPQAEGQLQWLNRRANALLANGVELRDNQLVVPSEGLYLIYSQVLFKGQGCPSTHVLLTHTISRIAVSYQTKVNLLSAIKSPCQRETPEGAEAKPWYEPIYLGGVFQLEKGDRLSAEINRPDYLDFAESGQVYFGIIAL
Summary of the method: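 THP-1 cells (3000/well) exposed to compounds 17 hrs at 37 C. Secreted TNF-alpha detected by HTRF with cryptate- and XL665-labeled anti-TNF-alpha antibodies after 3 hr at room temperature.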

[12] = qHTS assay to identify small molecules that stimulate interleukin-8 (IL-8) secretion (AID 651758; active means well fitted activation curve with a large enough effect in the signal ratio; the % refers to the signal ratio; further: 0% is about no effect)
Summary of the method: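 THP-1 cells (2000/well) exposed to compound 16 h at 37 C; secreted IL-8 then detected by HTRF with cryptate- and XL665-labelled anti-IL-8 antibody pair after 1-3 h at room temperature.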

[13] = qHTS assay for small molecule activators of the p53 signaling pathway (AID 651743; active means well fitted activation curve with a large enough effect in the signal ratio, not every such curve was filed as active; the % refers to the signal ratio; further: series mostly up to about 92 µM; % of control where 0% means no effect); conditions: HCT-116 p53RE-bla, beta-lactamase FRET ratio, 16 h; hits give high values
Summary of the method: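 p53RE-bla HCT-116 cells carrying a beta-lactamase reporter under p53 response elements were exposed to compounds for 16 hours at 37 C. Reporter activity read as fluorescence after 2 hours at room temperature with LiveBLAzer B/G FRET substrate.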

NC(N)=Nc1nc(CSCC/C(N)=N/S(N)(=O)=O)cs1
inactive: Potency [1] | Potency [2] | outcome [3] | outcome [4] | outcome [5] | outcome [6]

CC(C)OC(=O)C(C)(C)Oc1ccc(C(=O)c2ccc(Cl)cc2)cc1
inactive: Potency [1] | Potency [2] | Potency [7] | outcome [4] | outcome [5] | outcome [6] | activation [8] -1.6%

CCOC(=O)O[C@]1(C(=O)OCCl)CC[C@@H]2[C@H]3CCC4=CC(=O)C=C[C@]4(C)[C@@H]3[C@@H](O)C[C@@]21C
inactive: Potency [1] | Potency [2] | Potency [9]

CC1(C)O[C@H]2C[C@@H]3[C@H]4CCC5=CC(=O)C=C[C@]5(C)[C@@]4(F)[C@@H](O)C[C@]3(C)[C@]2(C(=O)CO)O1
inactive: Potency [1] | Potency [2] | Potency [9]

COc1ccccc1N1CCN(CCCNc2cc(=O)n(C)c(=O)n2C)CC1
inactive: Potency [1] | Potency [2] | Potency [7] | outcome [3] | outcome [4] | outcome [5] | outcome [6]

CCN(CC)C(=O)c1ccc(O)c(OC)c1
inactive: Potency [1] | Potency [2] | outcome [3] | outcome [4] | outcome [5] | outcome [6]

CC(C)NCC(O)COc1cccc2[nH]ccc12 (stereo unspecified)
inactive: Potency [1] | Potency [2] | Potency [7] | outcome [3] | outcome [4] | outcome [6]

O=C(O)CCc1nc(-c2ccccc2)c(-c2ccccc2)o1
inactive: Potency [1] | Potency [2] | Potency [7] | outcome [3] | outcome [4] | outcome [6]

CC(=O)CCCCn1c(=O)c2c(ncn2C)n(C)c1=O
inactive: Potency [1] | Potency [2] | Potency [7] | outcome [3] | outcome [4] | outcome [5]

CCCCC1C(=O)N(c2ccccc2)N(c2ccccc2)C1=O
inactive: Potency [1] | Potency [2] | Potency [7] | outcome [3] | outcome [4] | outcome [5] | outcome [6] | Potency [10] | activation [8] -1.5% and -1.29% | outcome [11] | outcome [12]

O=C(O)Cc1cccc2ccccc12
inactive: Potency [1] | Potency [2] | Potency [10] | activation [13] -2.96% and -4.77% | activation [8] -0.417% and -0.959% | outcome [11]

CC(=O)N[C@@H](CS)C(=O)O
inactive: Potency [1] | Potency [2] | Potency [7] | outcome [3] | outcome [4] | outcome [5] | outcome [6] | Potency [10] | activation [13] 0.943%
